Consider 40 compounds from ChEMBL document CHEMBL1157539, “Thousands of chemical starting points for antimalarial lead identification” (Nature, 2010).

Each structure is given as a SMILES string.

The subject of one assay is Plasmodium falciparum. The experiment in a line: GSK_TCMDC: Inhibition of Plasmodium falciparum Dd2 in whole red blood cells, using parasite LDH activity as an index of growth. Test compounds present at 2uM. Type of assay: functional.
Regarding `COc1cc2nc(C)nc(Nc3ccc(Oc4ccccc4)cc3)c2cc1OC.Cl`, the Inhibition – broadly, how much of the control response was suppressed – amounted to 72%.
Still for that read-out and setting: then `CCCCCN1CCCC1CNS(=O)(=O)c1cccc(C(=O)Nc2cccc(C#N)c2)c1.O=C(O)C(F)(F)F` (stereo not drawn), with 7%; and `Cc1cc(F)ccc1Oc1nc(Nc2ccc(N3CCOCC3)c(F)c2)nc2c1S(=O)(=O)CCC2.Cl`, with 98%.
Still for that read-out and setting: the value for `Cc1cc(OCCCN2CCC(NS(=O)(=O)c3ccc(Cl)c(Cl)c3)C2)c2ccccc2n1` (stereo not drawn) was 37%; that for `N#Cc1cc(C(=O)c2cc(Br)ccc2O)cn(-c2cc(Cl)cc(Cl)c2)c1=O` was 35%.
`O=C(O)C(F)(F)F.c1ccc2[nH]c(-c3ccc(-c4ccc(CNCC5CCCO5)cc4)s3)nc2c1` (stereo not drawn) had an Inhibition of 87%.
Still for that read-out and setting: the value for `Br.NCC(=O)NC12CC3CC(CC(C3)C1)C2` was 0%; that for `Cc1ccc(S(=O)(=O)n2cc(-c3ccnc(N)c3)c3cc(Br)cnc32)cc1` was 31%.

The subject of the next assay is HepG2. Put plainly: GSK_TCMDC: Percent inhibition of human HepG2 cell line. Test compounds present at 10uM. Type of assay: functional.
Turning to `CC(C)c1ccc(CN2CCC(CNC(=O)c3cc(-c4ccccc4F)cs3)C2)cc1.O=C(O)C(F)(F)F` (stereo not drawn), the Inhibition was determined as 32%.
On the same count and under the same terms, then `CC(=O)Nc1ccc(S(=O)(=O)N2CCN(c3nc(NC4CCCC4)c4ccccc4n3)CC2)cc1`, with 7%; and `Cc1ccc2[nH]c(-c3cc(-c4cccc(C#N)c4)cnc3N)nc2c1.O=C(O)C(F)(F)F`, with 40%; and `O=C(Nc1nc2cc(S(=O)(=O)NCCc3ccc(F)cc3)ccc2n1CCCn1ccnc1)c1ccc(Cl)cc1.O=C(O)C(F)(F)F`, with 18%.
The same measure, in the same setting: the value for `CN(C(=O)c1cc2c(-c3cncnc3)cccc2[nH]1)c1ccccc1` was 1%; that for `CCc1nonc1NC(=O)c1oc2c(C)c(C)ccc2c1C` was 1%.
In turn, `CN1CCC(NC(=O)c2cccc(Nc3cc(Nc4cccc(Br)c4)ncn3)c2)CC1` registered an Inhibition of 25%.
Still for that read-out and setting: the value for `COc1cc(NC(=O)c2cccs2)c(C(=O)NCc2ccc(C)cc2)cc1OC` was 3%; that for `COC(=O)c1cccc(CNCc2cccc(-c3cccc(-c4nc5cc(F)ccc5[nH]4)c3)c2)c1.O=C(O)C(F)(F)F` was 27%; that for `Clc1ccccc1C=NN=c1cc[nH]c2ccccc12` was 25%.
On the same count and under the same terms, the value for `CC(NC(C)c1cccc(Cl)c1)C(=O)Nc1cc(C(F)(F)F)ccc1N1CCOCC1` (stereo not drawn) was 30%; that for `Cc1cccc2nc(-c3ccc(-c4cccc(CN5CCC(CO)CC5)c4)s3)[nH]c12.O=C(O)C(F)(F)F` was 20%.
`Cc1ccc(C2(C)CN(CCCOc3cccc(-c4ccc(C(=O)NC(C)C)cc4)c3)CCO2)cc1` (stereo not drawn): the Inhibition stood at 15%.
In the case of `Cc1ccc(NC(=O)c2ccc3nccnc3c2)cc1OC1CCN(Cc2ccc(F)cc2)CC1.O=C(O)C(F)(F)F`, the Inhibition is listed as 16%.
On the same count and under the same terms, then `Cl.Clc1ccc(OCCC2CCN(CCCCCCN3CCCCC3)CC2)cc1Cl`, with 86%; and `CN(C)S(=O)(=O)c1ccc(N2C(=O)C3C(C2=O)C2(c4ccccc4)C(=O)C3(c3ccccc3)C(c3ccccc3)=C2c2ccccc2)cc1` (stereo not drawn), with 0%; and `Nc1nccc2ccc(-c3ccc4ncccc4c3)cc12.O=C(O)C(F)(F)F`, with 97%.
On the same count and under the same terms, the value for `O=C(O[C@@H]1CN[C@H](C#Cc2cc3c(Nc4ccc5c(cnn5Cc5ccccc5)c4)ncnc3s2)C1)N1CCCC1` was 8%; that for `C=C[C@H]1CN(CCCCCCC)CC[C@H]1CC(O)Cc1ccnc2cc(O)c(OC)cc12.O=C(O)C(=O)O` (stereo partly drawn) was 7%; that for `CCCNc1nc(NCc2c(C)cccc2C)nc(NC(C)(C)C)n1` was 15%.
On the same count and under the same terms, then `COc1ccc(C(=O)C2CC2CN(C)CCC(O)c2ccc(Cl)c(Cl)c2)cc1` (stereo not drawn), with 24%; and `COc1cc2nc(N3CCC(CNC(=O)c4ccc(-c5ccc(C(F)(F)F)cc5)cc4)CC3)nc(N)c2cc1OC`, with 94%.
Compound `CCc1c(C)nc(-n2nc(C)cc2NC(=O)c2ccc(OC)cc2OC)[nH]c1=O` gave an Inhibition of 42%.
As for `Cc1ccc2cc(NCCCCCCCCON3C(N)=NC(N)=NC34CCCCC4)ccc2n1`, the Inhibition stood at 15%.
Still for that read-out and setting: then `Cc1cccc2nc(-c3ccc(-c4cccc(CN5CCCC(O)C5)c4)s3)[nH]c12.O=C(O)C(F)(F)F` (stereo not drawn), with 13%.
With `Cc1nc(C(C)Nc2nncc(-c3ccc(Cl)cc3)n2)cs1` (stereo not drawn), the Inhibition was found to be 0%.
On the same count and under the same terms, then `O=C(NCCc1ccccc1)N(Cc1cccc(-c2ccc(CNCc3ccc4c(c3)OCO4)cc2)c1)C1CCN(Cc2ccccc2)CC1.O=C(O)C(F)(F)F`, with 11%; and `Cl.N=C(N)NN=Cc1cc([N+](=O)[O-])ccc1Sc1ccccc1CO`, with 25%.
Still for that read-out and setting: the value for `Cc1cccc2nc(-c3cccc(-c4cccc(CNCC5CCCO5)c4)c3)[nH]c12.O=C(O)C(F)(F)F` (stereo not drawn) was 26%; that for `COc1ccc(-c2cccc(NC(=O)c3ccc(C#N)cc3)c2)cc1CN1CCN(C)CC1.O=C(O)C(F)(F)F` was 24%; that for `CCc1c[nH]c2c(N3CCCS3(=O)=O)cc(C(=O)N[C@@H](Cc3ccccc3)[C@H](O)CNC3CCCCC3)cc12.O=CO` was 6%.
Still for that read-out and setting: the value for `COc1ccc(CN(C)CCOc2ccc(NC(=O)c3cccc4c(=O)c5cc(SC)ccc5[nH]c34)cc2)cc1OC` was 67%; that for `COc1cc2nc(C)nc(Nc3ccc(Oc4ccccc4)cc3)c2cc1OC.Cl` was 0%; that for `CCCCCN1CCCC1CNS(=O)(=O)c1cccc(C(=O)Nc2cccc(C#N)c2)c1.O=C(O)C(F)(F)F` (stereo not drawn) was 19%.
On to `Cc1cc(F)ccc1Oc1nc(Nc2ccc(N3CCOCC3)c(F)c2)nc2c1S(=O)(=O)CCC2.Cl`, for which the Inhibition is 10%.
Same read-out and setting: then `Cc1cc(OCCCN2CCC(NS(=O)(=O)c3ccc(Cl)c(Cl)c3)C2)c2ccccc2n1` (stereo not drawn), with 28%; and `N#Cc1cc(C(=O)c2cc(Br)ccc2O)cn(-c2cc(Cl)cc(Cl)c2)c1=O`, with 42%; and `O=C(O)C(F)(F)F.c1ccc2[nH]c(-c3ccc(-c4ccc(CNCC5CCCO5)cc4)s3)nc2c1` (stereo not drawn), with 27%.
Same read-out and setting: the value for `Br.NCC(=O)NC12CC3CC(CC(C3)C1)C2` was 15%; that for `Cc1ccc(S(=O)(=O)n2cc(-c3ccnc(N)c3)c3cc(Br)cnc32)cc1` was 8%.
